Compound activity as filed in PubChem BioAssay.
SSB-PriA inh – inhibitors of Klebsiella pneumoniae PriA binding to SSB C-terminal tail, primary screen, biochemical, AlphaScreen; inhibition, % at 33 µM; 430,000 compounds, 0.6% hits; AID 1272365, 2023; PriA–SSB C-terminal tail interaction (Klebsiella pneumoniae); AlphaScreen SSBct-PriA binding, biotinylated peptide; in the data active = inhibition mostly above about 37%, no sharp cut-off; inactive = mostly below about 20%;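 also: plate controls were negative control peptide for no effect and reference peptide for full effect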
PrP UTR inh – inhibition of PrP 5' UTR reporter expression. cell-based PrP 5' UTR mRNA reporter, plate reader. inhibition, % (test concentration not listed). 340,000 compounds, 0.35% hits. AID 488862, 2010; in the data active = inhibition above about 52%; also: 0 = median of the neutral control wells
BJeLR lethal – MLPCN primary cell-based screen for lethality selective to Ras in HRASV12 cells | BJeLR (HRASV12) viability, CellTiter-Glo ATP luminescence, 48 h | inhibition, % (concentration not given with the values) | 300,000 compounds, 0.17% hits | AID 1554, 2009; in the data active = inhibition above about 50%; inconclusive = no clear call, values can overlap the other calls
PrPC TRFRET – inhibitors of human cell surface prion protein PrPC, primary screen, cell-based, TR-FRET. Major prion protein (Homo sapiens), P04156. 370,000 compounds, 0.43% hits. TR-FRET read-out. inhibition, % at 13.8 µM; in the data active = inhibition above about 24%; also: 0% = median of the test wells and 100% = reference compound wells
PfHsp40 rescue – rescue of yeast from PfHsp40 toxicity, primary screen, S. cerevisiae, ATP luminescence. S. cerevisiae expressing PfHsp40, growth rescue. growth rescue, % at 12.5 µM. 340,000 compounds, 0.68% hits. AID 504582, 2011; in the data active = growth rescue above about 28%, passing the limit was not always enough; inconclusive = no clear call, values can overlap the other calls;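 also: yeast W303a lacking pdr1 and pdr3 grown in galactose medium; growth measured after three days at 30 °C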
Y pestis TopoI – Yersinia pestis topoisomerase I inhibitors, primary screen, biochemical, cleavage product accumulation, plate reader, single point; 360,000 compounds, 0.064% hits; Y. pestis Topo-I cleavage product accumulation; activity, % at 10 µM; DNA topoisomerase I (Yersinia pestis CO92); in the data active = activity above about 50%, passing the limit was not always enough; inconclusive = no clear call, values can overlap the other calls
PrP 5UTR single – prion 5' UTR mRNA inhibition, cherry-pick retest; shares compounds with PrP UTR inh; cell-based prion protein 5' UTR reporter, plate reader; inhibition, % at 2.5 µM; 1,100 compounds, 48% hits; in the data active = inhibition above about 54%; inconclusive = no clear call, values can overlap the other calls
Active calls of the source: *; i = inactive; u = inconclusive; x = no result shown; ! = not confirmed by another sample. Compounds with a hit are over-represented: about 1.7% of the library has one in this group of screens.

SMILES | SSB-PriA inh | PrP UTR inh | BJeLR lethal | PrPC TRFRET | PfHsp40 rescue | Y pestis TopoI | PrP 5UTR single
Cc1ccc(-c2csc(SCc3ccc(C(=O)O)o3)n2)c(C)c1 | -11 | x | x | x | x | x | x
O=C(Cc1ccccc1Cl)NC[C@@](O)(c1ccccc1)C1CC1 | -6 | x | x | x | x | x | x
c1cnc2c(c1)ccc1cc[nH]c12 | 49 | x | x | x | x | x | x
CCC(=O)Nc1cc2nn(-c3ccc(C)cc3)nc2cc1C | -7 | 68* | -6 | 2 | 0 | -6 | 62*
Cc1cccc(C(=O)O/N=C(\N)c2ccccn2)c1 | i | 56* | 4 | 0 | -2 | 8 | 75*
C[C@H]1[C@@H](OS(=O)(=O)O)C[C@@H]2C[C@H]([C@@H](O)c3cc(=O)[nH]c(=O)[nH]3)NC3=NC[C@H]1N32 | 6 | 61* | x | x | x | 4 | 66*
O=C(N/N=C\c1c(O)ccc2ccccc12)c1cc(C2CC2)[nH]n1 | -11 | x | x | x | x | x | x
O=c1ccn(C2OC(CO)C(O)C2O)c(=O)[nH]1 (stereo not given) | 4 | x | x | x | x | x | x
CCCc1ccc(-c2ccc(F)c(N)c2)nc1 | -14 | 59* | 5 | -3 | 1 | 6 | u
Cc1ccc(C(=O)O/N=C(\N)c2ccccn2)cc1C | i | 87* | -22 | 3 | -3 | 9 | 77*
O=C1N=C(N2CCN(c3cccc(C(F)(F)F)c3)CC2)S/C1=C/c1cccs1 | 8 | x | x | x | x | x | x
CCN(CC)C(=O)c1ccc(NC(=O)c2cccc(C(F)(F)F)c2)cc1 | -5 | 78* | 14 | -6 | -1 | -9 | -12
Cc1sc(NC(=O)c2ccccc2)c([C@@H](c2ccncc2)N2CCN(c3ccccc3)CC2)c1C | 6 | x | x | x | x | x | x
COc1cc(C2C3=C(Nc4ncnn42)c2ccccc2CC3)cc(OC)c1OC (stereo not given) | -10 | 62* | 38 | -7 | 0 | 20 | 86*
CC(C)c1ccc(-c2nc3ccccc3s2)cc1 | -13 | 85* | 15 | 6 | 1 | 2 | 85*
Cc1ccc([C@H]2C(C(=O)O)=CC[C@@H](c3ccc(C(C)C)cc3)N2S(=O)(=O)c2ccc(C)cc2)cc1 | -8 | -9 | x | 4 | 8 | 27 | x
CCOC(=O)c1ccc(CNCc2ccccc2)cc1 | -9 | -37 | -2 | 1 | 0 | 3 | x
O=C(NCc1ccc(C(=O)c2ccsc2)s1)Nc1ccccc1 | -5 | x | x | x | x | x | x
COc1ccc(C(=O)NNC(=O)c2cc(C)nc3ccccc23)cc1 | -4 | -1 | x | -7 | 0 | -3 | x
CC(=O)O[C@H]1[C@H]2O[C@]23[C@@H]2CC[C@]4(O)C[C@@H](O)CC[C@]4(C)C2CC[C@]3(C)[C@H]1c1ccc(=O)oc1 (stereo not given in full) | -8 | 94* | x | x | 0 | -3 | 91*
O=C(/C=C/c1ccccc1)NCCSc1ncc(-c2ccccc2)[nH]1 | 19 | x | x | x | x | x | x
COC(=O)C1CC(Oc2ccccc2F)CN1C(=O)c1ccc(-n2cccc2)cc1 (stereo not given) | 21 | x | x | x | x | x | x
COc1ccc(-c2csc(NC(=O)CCc3c(C)[nH]c(=O)[nH]c3=O)n2)cc1 | -5 | x | x | x | x | x | x
Cc1cc(C(=O)CN2C(=O)c3ccccc3S2(=O)=O)c(C)n1CC1CCCO1 (stereo not given) | -9 | 88* | -4 | -4 | 0 | -1 | 86*
COc1ccc(Cc2cnc(N)s2)cc1 | 4 | 77* | 4 | 7 | 0 | -6 | 11
SMILES | SSB-PriA inh | PrP UTR inh | BJeLR lethal | PrPC TRFRET | PfHsp40 rescue | Y pestis TopoI | PrP 5UTR single
CCCS(=O)(=O)N1CCc2ccc(NC(=O)c3ccc(OC)cc3OC)cc2C1 | -3 | x | x | x | x | x | x
O=C(Nc1ccc(-c2nc3cccnc3s2)cc1)C1CCCO1 (stereo not given) | -1 | 62* | 23 | -5 | 0 | 9 | 65*
Cc1nn(CCc2nn[nH]n2)c2nc(-c3ccc(C4CCCCC4)cc3)cc(C(F)(F)F)c12 | -9 | 63* | 1 | -1 | -1 | -2 | -35
CC(C)Cn1c(-c2cccc(S(=O)(=O)N3CCOCC3)c2)n[nH]c1=S | 5 | 77* | x | 8 | 1 | 0 | -18
CCc1ccc(Nc2n[n+](-c3ccccc3)c(-c3ccc(N(CC)CC)cc3)s2)cc1 | -5 | -16 | 0 | 15 | 13 | -10 | x
Oc1ccccc1Cl | -8 | -17 | x | -2 | 2 | -5 | x
COc1cccc(-c2nc3n(n2)C(c2cccs2)C(C(=O)Nc2cccnc2)=C(C)N3)c1 (stereo not given) | 0 | 85* | -4 | -7 | -1 | -3 | 5
O=C(Nc1cc(F)cc(F)c1)c1cc(S(=O)(=O)N2CCCCCC2)ccc1O | -2 | x | x | x | x | x | x
Cc1ccc(N=c2scc(-c3ccc(Cl)cc3)n2CCN2CCOCC2)c(C)c1 | 7 | x | x | x | x | x | x
C[C@H](CO)N1C[C@H](C)[C@@H](CN(C)C(=O)Nc2ccccc2)Oc2c(NC(=O)c3ccncc3)cccc2C1=O | -1 | 62* | x | -4 | 1 | -4 | -25
COC(=O)c1ccccc1NC(=O)Cn1c(-c2nonc2N)nc2ccccc21 | -11 | 70* | 18 | x | 0 | 16 | 91*
COc1ccc(C(=O)C=CNc2cccc(C)n2)cc1OC | 6 | x | x | x | x | x | x
S=C(NCCc1ccccc1)NN=C1CCCCCC1 | 5 | -33 | 6 | 5 | 1 | 8 | x
C=CCn1c(SCc2c(C)noc2C)nc2ccccc2c1=O | -12 | 67* | 30 | 5 | 0 | 11 | 82*
Cc1csc(NC(=O)CCc2c(C)nc3cc(-c4ccc(Cl)cc4)nn3c2C)n1 | -19 | 50* | x | -1 | 5 | 9 | 59*
CCc1ccc(NC(=O)c2cnn3ccccc23)cc1 | -13 | 51* | 11 | 10 | -3 | -2 | u
O=C(NN=Cc1c(O)ccc2ccccc12)c1ccc(S(=O)(=O)N2CCCCC2)cc1 | 2 | x | x | x | x | x | x
Cc1ccc(OCC(=O)NCC2CCN(Cc3ccccn3)CC2)cc1 | -17 | x | x | x | x | x | x
COc1ccc(C(=O)CN(C(=O)N2CCN(C)CC2)S(=O)(=O)c2ccc(C)cc2)cc1 | -6 | x | x | x | x | x | x
COCCN(Cc1ccoc1)S(=O)(=O)c1cc2c3c(c1)CCN3C(=O)CC2 | 4 | x | x | x | x | x | x
O=C(CSc1ccc(F)cc1)N1CC(c2nc(-c3cccc(C(F)(F)F)c3)no2)C1 | -29 | x | x | x | x | x | x
O=c1oc2ccccc2cc1-c1cn2ccccc2n1 | -6 | 81* | 40 | -12 | -1 | 0 | u
O=C(NCCCNCc1ccccc1)c1ccccn1 | -3 | 62*! | 2 | -10 | 0 | -1 | -7
